Experimental data published in PubChem BioAssay AID1117319 (Southern Research Institute, 2015).
Values joined by “and” are separate entries in the source; they are usually repeats but may differ in a detail not shown here. Equal values may be shown once. Out of some 260,000 compounds screened, about 1,500 (0.58%) were called active. Another 5% or so got no clear call; they are omitted. A selection follows. Results with a measured potency or affinity are listed apart. A number with no mark means an inactive call.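 The calls were made as follows: active = inhibition above a set limit at one or more doses, reproduced on every date tested; inconclusive = results disagree between test dates, or hit never tested in dose response; inactive = the rest.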

Target: Virion infectivity factor (Human immunodeficiency virus type 1 group M subtype B (isolate BH10)) + Virion infectivity factor (Human immunodeficiency virus type 1 group M subtype B (isolate BRU/LAI)) + Virion infectivity factor (Human immunodeficiency virus type 1 group M subtype B (isolate PCV12)) + Virion infectivity factor (Human immunodeficiency virus type 1 group M subtype B (isolate HXB2)) + DNA dC->dU-editing enzyme APOBEC-3G (Homo sapiens) (UniProt P69720+P69721+P69722+P69723+Q9HC16)
Test: HIV-1 Vif–A3G interaction blockers – biochemical, TR-FRET, GST-Vif 1-94, biotin-A3G peptide, dose response retest, primary screen (AID 1117319);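 also: Vif residues 1-94 fused to GST binding biotinylated APOBEC3G peptide 110-148; 0% = full assay without inhibitor and 100% = GST in place of GST-Vif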
Details: TR-FRET GST-Vif / biotin-A3G peptide binding; stronger effect = higher value

| Structure (SMILES) | inhibition |
| --- | --- |
| Cc1ccc(CNC(=O)c2ccc(CN3CCOCC3)cc2)cc1 | 32.3% |
| Cc1[nH]c2ccccc2c1C(=O)NS(=O)(=O)Nc1ccc(Cl)cc1 | 12.1% |
| CN(C)S(=O)(=O)c1ccc(C(=O)Nc2nnc(-c3cccs3)o2)cc1 | 27.3% |
| O=C(Nc1ccc(N2CCN(C(=O)c3ccc(Cl)cc3)CC2)cc1)c1ccc(Br)o1 | 10.6% and 6.22% |
| COC(=O)c1c(NC(=O)Cc2cccs2)sc2c1CCCC2 | 29.5% |
| CCOC(=O)c1c(NC(=O)Cc2cccs2)sc2c1CCCC2 | -5.96% |
| O=c1c2cc(N3CCOCC3)ccc2[nH]c(=S)n1Cc1ccc(Cl)cc1 | -2.52% |
| O=c1c2cc(N3CCOCC3)ccc2[nH]c(=S)n1CCN1CCCC1 | 12.5% |
| O=c1c2cc(N3CCOCC3)ccc2[nH]c(=S)n1Cc1ccccc1Cl | -15.9% |
| CCCCn1c(=S)[nH]c2ccc(N3CCOCC3)cc2c1=O | -3.86% |
| CN(C)C(CNS(=O)(=O)c1ccc(F)cc1)c1cccnc1 (stereo not drawn) | -1.58% |
| CN(C)S(=O)(=O)c1ccc(Cl)c(C(=O)NNC(=O)c2ccc3c(c2)OCO3)c1 | -8.17% |
| Cc1ccsc1C(=O)NC(C)c1ccc2c(c1)OCO2 (stereo not drawn) | 0.99% |
| CCSc1nnc(Nc2ccc(C)cc2)s1 | 1.17% |
| CC(C)C12CN3CC(C(C)C)(CN(C1)C3c1ccc3c(c1)OCO3)C2=O (stereo not drawn) | 2.83% |
| Cc1ccc2oc(-c3ccc(NC(=O)c4ccncc4)cc3O)nc2c1 | -2% |
| O=C(COC(=O)c1ccc(S(=O)(=O)C(F)F)cc1)Nc1cccnc1Cl | 10.1% |
| Cc1cc(C)n2nc(SCC(=O)N3CCC(C(=O)O)CC3)nc2n1 | 0.2% |
| Cc1cccc(OCc2nnc(NC(=O)Cc3cccs3)s2)c1 | -15.6% |
| Clc1ccccc1Oc1cnc2ccccc2n1 | 31.7% |

| Structure (SMILES) | inhibition |
| --- | --- |
| O=c1c(OC2OC(CO)C(O)C(O)C2O)c(-c2ccc(O)c(O)c2)oc2cc(O)cc(O)c12 (stereo not drawn) | -4.71% |
| C[C@@H]1O[C@@H](OC[C@H]2O[C@@H](Oc3c(-c4ccc(O)c(O)c4)oc4cc(O)cc(O)c4c3=O)[C@H](O)[C@@H](O)[C@@H]2O)[C@H](O)[C@H](O)[C@H]1O | -12% |
| COc1ccc(-c2oc3c(CC=C(C)C)c(O[C@@H]4O[C@H](CO)[C@@H](O)[C@H](O)[C@H]4O)cc(O)c3c(=O)c2O[C@@H]2O[C@@H](C)[C@H](O)[C@@H](O)[C@H]2O)cc1 | 0.27% |
| O=c1c(O[C@@H]2O[C@H](CO)[C@@H](O)[C@H](O)[C@H]2O)c(-c2ccc(O)c(O)c2)oc2cc(O)cc(O)c12 | -5.92% |
| CN(C)C(CNC(=O)CCc1c[nH]c2ccccc12)c1ccccc1 (stereo not drawn) | 0.02% |
| O=C(COC(=O)C1CCN(S(=O)(=O)c2cccs2)CC1)Nc1ccccc1 | -2.54% |
| CCN(Cc1ccccc1)C(=O)Cn1c(C(C)O)nc2ccccc21 (stereo not drawn) | -14.7% |
| CC(=O)OC1C(OC(C)=O)C2C(C)CC3OC(=O)C(C)C3CC2(C)C1OC(C)=O (stereo not drawn) | 1.67% |
| COc1ccc(C(OCC(O)CNCCc2ccc(S(N)(=O)=O)cc2)c2ccc(OC)cc2)cc1 (stereo not drawn) | -0.36% |
| Cc1ccc(-n2c(CCC(=O)O)ccc2-c2cccs2)cc1 | 9.93% |
| CC(=O)c1ccc(-n2c(CCC(=O)O)ccc2-c2cccs2)cc1 | 7.93% |
| Cc1c(C(=O)Nc2ccccc2-c2ccccc2)cccc1[N+](=O)[O-] | 22.9% |
| Cc1ccccc1CNC(=O)c1ccc(Cl)c([N+](=O)[O-])c1 | 3.74% |
| Cc1nn(C)cc1CNC(=O)c1cccc(Cl)c1 | 0.88% |
| COCC(C)OC(=O)c1c(N)n(-c2ccc(OC)c(OC)c2)c2nc3ccccc3nc12 (stereo not drawn) | 7.95% |
| COc1cc(/C=C/C(=O)OCC(=O)Nc2ccc3c(c2)OCCO3)ccc1OCC#N | -0.31% |
| N#CC1=C2C=Cc3ccccc3N2CCCC1=O | 6.87% |
| COC(=O)C(C)Sc1nnc(Cc2cc(=O)[nH]c(=O)[nH]2)n1-c1ccc(OC)cc1 (stereo not drawn) | 7.85% |
| Cc1ccc(C)c(-n2c(Cc3cc(=O)[nH]c(=O)[nH]3)nnc2SC(C)C)c1 | 71.3% |
| Cn1c(=O)c2c(nc(CN3CCN(C(=O)c4ccco4)CC3)n2Cc2cccc(Cl)c2)n(C)c1=O | 7.79% |

| Structure (SMILES) | inhibition |
| --- | --- |
| COc1ccccc1OCC(=O)N1CCCC(Nc2cccc(F)c2)C1 (stereo not drawn) | -1.81% |
| COCC(=O)n1nc(-c2ccccc2)nc1NCc1ccc(N(C)C)cc1 | -5.23% |
| Cc1cc(C)n(CC(=O)N2CCc3ccccc32)c(=O)c1C#N | -19.3% |
| Cc1cc(O)ccc1C1(c2ccc(O)cc2C)OC(=O)c2ccccc21 | -0.95% |
| O=C1OC2(c3ccccc31)c1ccccc1-c1ccccc12 | -7.13% |
| Cc1cccc(NC(=O)CN2CCN(C(=O)c3oc4c(Cl)cccc4c3C)CC2)c1C | -10% |
| Cc1cccc(Nc2nc(N)c([N+](=O)[O-])c(N3CC(C)OC(C)C3)n2)c1 (stereo not drawn) | -1.71% |
| COC(Cc1nnc(SC)n1-c1ccccc1)OC | 6.71% |
| COC(Cc1n[nH]c(=S)n1-c1ccc(Cl)cc1)OC | -7.57% |
| Cc1ccc(C2N(c3ccccc3)C(=S)N3CCCN23)cc1 (stereo not drawn) | 19.3% |
| COc1ccccc1Nc1ccc2c(O)cc(S(=O)(=O)O)cc2c1 | 15.2% |
| O=C(O)c1cc(S(=O)(=O)O)cc(Nc2c3ccccc3nc3ccccc23)c1O | 5.42% |
| O=S(=O)(O)c1ccc(O)c2cc(Nc3ccccc3)ccc12 | -8.31% |
| Nc1ccc(C(=O)Nc2ccc3c(O)cc(S(=O)(=O)O)cc3c2)cc1 | 29.1% |
| Nc1ccc(C(=O)Nc2ccc3cc(S(=O)(=O)O)ccc3c2)cc1 | 7.06% |
| O=C(O)c1cc(NS(=O)(=O)c2ccc3ccccc3c2)ccc1O | -12.2% |
| CC(=O)Nc1ccc2c(O)cc(S(=O)(=O)O)cc2c1 | 19.9% |
| O=C(O)c1cc2cc(S(=O)(=O)O)ccc2cc1O | 26.7% |
